Source: PubChem BioAssay (The Scripps Research Institute Molecular Screening Center)
PP1 inh = blocks human PP1-alpha phosphatase, a PP5 counter-screen; P62136; purified PP1alpha, OMFP fluorescence; inhibition, % at 6.7 µM; actives 0.9% (n = 320,000); AID 2235;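 active = inhibition above the mean inhibition of all tested compounds plus 3 SD, computed separately for each screening campaign, cut at about 15% in these data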
Target sequence (P62136 whole entry, looked up): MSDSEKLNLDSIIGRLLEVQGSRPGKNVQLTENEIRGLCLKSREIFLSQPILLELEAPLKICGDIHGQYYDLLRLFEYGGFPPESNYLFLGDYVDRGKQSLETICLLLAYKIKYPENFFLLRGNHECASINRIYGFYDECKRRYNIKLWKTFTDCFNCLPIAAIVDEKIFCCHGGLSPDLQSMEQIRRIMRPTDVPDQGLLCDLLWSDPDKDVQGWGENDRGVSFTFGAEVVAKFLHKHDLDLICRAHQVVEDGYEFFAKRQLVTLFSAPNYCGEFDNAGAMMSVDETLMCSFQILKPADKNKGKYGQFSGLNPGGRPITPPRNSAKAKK
bovine MsrA act = activates bovine MsrA enzyme | AID 602163 | purified bovine MsrA, absorbance read-out | actives 0.3% (n = 360,000) | activation, % at 10.6 µM; in the data active = activation above about 7.5%;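 note: 0% = vehicle and 100% = reference activator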
PP5 primary = blocks human protein phosphatase 5 activity; P53041; purified PP5c, OMFP substrate fluorescence; inhibition, % at 6.7 µM; actives 0.18% (n = 320,000); AID 1987;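 active = inhibition above the campaign's mean inhibition across all tested compounds plus 3 SD, cut at about 9.5% in these data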;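 note: 0% = DMSO only and 100% = 100 µM cantharidin control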
MsrA inh = bovine MsrA inhibition | inhibition, % at 15.5 µM | actives 0.75% (n = 360,000) | purified bovine MsrA, absorbance read-out | AID 651718;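 note: 0% = vehicle wells with enzyme and 100% = reference inhibitor wells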
EBNA-1 inh = blocks EBNA-1 binding to DNA. EBNA-1 DNA binding, fluorescence polarization. actives 0.34% (n = 300,000). inhibition, % at 14.8 µM; in the data active = inhibition above about 28%
ZTA counter = counter-screen for EBNA-1 inhibitors: inhibitors of Epstein-Barr virus ZTA; P03206; ZTA-DNA binding, fluorescence polarization; inhibition, % at 11 µM; actives 0.15% (n = 320,000); AID 2234; in the data active = inhibition above about 33%
Target sequence (P03206 whole entry, looked up): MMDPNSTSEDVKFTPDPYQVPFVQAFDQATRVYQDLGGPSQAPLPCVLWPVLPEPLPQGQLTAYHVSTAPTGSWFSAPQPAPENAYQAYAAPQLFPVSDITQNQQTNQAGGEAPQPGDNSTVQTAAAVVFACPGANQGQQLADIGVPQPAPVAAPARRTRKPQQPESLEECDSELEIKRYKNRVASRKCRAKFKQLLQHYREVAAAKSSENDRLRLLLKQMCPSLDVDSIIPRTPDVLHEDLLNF
MsrA inh confirm = bovine MsrA inhibition, confirmed | inhibition, % at 15.5 µM | AID 651822 | shares compounds with MsrA inh | actives 41% (n = 2,300) | purified bovine MsrA, absorbance read-out;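 note: coupled to thioredoxin reductase with NADPH and selenocystamine and DMSO as substrate; 0% = vehicle only and 100% = full effect of reference inhibitor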
* marks the source's active call; other numbers are inactive results. Only some compounds are listed: those with a hit (about 2.3% of all), similar ones and a draw of the others. Cut-off read from the data, not from the text of the source, unless noted: active = inhibition above about 4.5%; inactive = the rest.

Screening Cc1ccc(/C=N/N=C2/NC(=O)C(CC(=O)Nc3ccc(Cl)cc3)S2)o1 (configuration not stated) returned PP1 inh -2.7, bovine MsrA act -1.7, PP5 primary 2.0, MsrA inh 0.7, EBNA-1 inh -3.0 and ZTA counter -16.3.
`CCOc1ccc(NC(=O)CCc2nnc3ccc(N4CCC5(CC4)OCCO5)nn23)cc1` gave PP1 inh 0.0, bovine MsrA act -5.7, PP5 primary 2.7, MsrA inh -0.5, EBNA-1 inh -15.1 and ZTA counter 2.5.
`CC(C)Oc1ccc(C(=O)N/N=C/c2ccc(-c3ccc(S(=O)(=O)Nc4ncccn4)cc3)o2)cc1` gave PP1 inh 9.0, bovine MsrA act -3.3, PP5 primary 2.3, MsrA inh 4.5, EBNA-1 inh 2.5 and ZTA counter 10.5.
For CCCC[n+]1ccc(-c2nc3ccc([N+](=O)[O-])cc3[nH]2)cc1 the results were PP1 inh 5.4, bovine MsrA act 0.0, PP5 primary 0.1, MsrA inh 4.8*, EBNA-1 inh -2.5, ZTA counter 7.2 and MsrA inh confirm 3.8.
Screening CC(C)CC(=O)N1CCN(c2ccc(NC(=O)c3ccco3)cc2)CC1 returned PP1 inh -1.5, bovine MsrA act -1.9, PP5 primary -0.9, MsrA inh -0.1, EBNA-1 inh 13.8 and ZTA counter 7.7.
`Cc1ccc(-n2c(=S)sc3c(=O)n(-c4ccc(F)cc4)c(SCC(=O)O)nc32)cc1C` gave PP1 inh 1.8, bovine MsrA act -6.0, PP5 primary -2.8, MsrA inh 5.3*, EBNA-1 inh 6.5, ZTA counter 15.0 and MsrA inh confirm 1.9.
`O=C(Nc1nc2cc3c(cc2s1)OCO3)c1ccco1` gave bovine MsrA act -7.6 and MsrA inh 3.3.
`Cn1nnc2sc3c(c2c1=O)CCCC3` gave PP1 inh 1.0, bovine MsrA act -0.9, PP5 primary 0.2, MsrA inh 5.0*, EBNA-1 inh 4.1, ZTA counter -3.5 and MsrA inh confirm 5.8*.
Screening Cn1cc(-c2ccccc2C(=O)O)c(=O)c2cc(Cl)ccc21 returned PP1 inh 0.1, bovine MsrA act -2.8, PP5 primary 2.1, MsrA inh 4.9*, EBNA-1 inh -6.2, ZTA counter -6.3 and MsrA inh confirm 1.7.
Screening CNC(=O)c1ccc(Nc2nc(-c3ccccc3)nc3ccccc23)cc1 returned PP1 inh 1.3, bovine MsrA act -4.0, PP5 primary 4.3, MsrA inh 2.0, EBNA-1 inh 10.9 and ZTA counter 6.6.
For O=S(=O)(O)Sc1ccccc1 the results were bovine MsrA act -8.0, MsrA inh 8.5* and MsrA inh confirm 1.6.
`O=C(O)CCCC(=O)Nc1ccc(N=Nc2ccccc2)cc1` gave PP1 inh -1.3, bovine MsrA act 0.2, PP5 primary 0.2, MsrA inh 6.6*, EBNA-1 inh -10.0, ZTA counter -18.5 and MsrA inh confirm 3.0.
For CC1(C)CC(=O)C2=C(C1)Nc1ccccc1NC2c1ccc2c(c1)OCO2 (configuration not stated) the results were PP1 inh 0.5, bovine MsrA act -2.1, PP5 primary 3.4, MsrA inh 6.6*, EBNA-1 inh 9.5, ZTA counter -1.8 and MsrA inh confirm 4.1.
`COc1ccccc1-n1c(CNC(=O)c2ccco2)nnc1SCC(=O)Nc1ccc(F)cc1` gave PP1 inh -1.9, bovine MsrA act -3.2, PP5 primary 1.4, MsrA inh -0.4, EBNA-1 inh -6.1 and ZTA counter -15.9.
Screening COc1cc2c(cc1C=O)OC(C)C2 (configuration not stated) returned PP1 inh 4.9, bovine MsrA act -3.8, PP5 primary 1.6, MsrA inh 1.0, EBNA-1 inh 8.7 and ZTA counter -9.6.
CCN(CC)c1ccc(C=Nc2cccc(S(=O)(=O)N3CCOCC3)c2)c(O)c1 was read as bovine MsrA act -4.6, MsrA inh 5.8* and MsrA inh confirm 5.2*.
Screening CC(=O)COc1ccc2oc(=O)cc(-c3cc4ccccc4o3)c2c1 returned PP1 inh 2.4, bovine MsrA act -2.6, PP5 primary 1.8, MsrA inh 12.7*, EBNA-1 inh -8.4, ZTA counter -8.9 and MsrA inh confirm 12.3*.
Cc1nc(N2CCN(Cc3ccc(Cl)cc3)CC2)c2oc3ccccc3c2n1 was read as PP1 inh -2.4, bovine MsrA act -6.4, PP5 primary -0.1, MsrA inh 0.9, EBNA-1 inh 15.8 and ZTA counter 7.9.
COc1cccc(/C=C2\SC(=O)N(CC(=O)NC3CCS(=O)(=O)C3)C2=O)c1 (configuration not stated) was read as PP1 inh 3.6, bovine MsrA act -4.4, PP5 primary 2.1, MsrA inh 4.8*, EBNA-1 inh -0.1, ZTA counter -2.9 and MsrA inh confirm 3.4.
For Cc1ccc(CNS(=O)(=O)NCc2ccc(Cl)cc2)cc1 the results were PP1 inh -1.5, bovine MsrA act -1.1, PP5 primary -0.3, MsrA inh 0.3, EBNA-1 inh -0.4 and ZTA counter 10.0.
For Cc1[nH]n(-c2ccccc2)c(=O)c1C=Nc1ccc(S(=O)(=O)Nc2nccs2)cc1 the results were PP1 inh -1.5, bovine MsrA act -2.6, PP5 primary -0.7, MsrA inh 5.7*, EBNA-1 inh 6.6, ZTA counter 0.2 and MsrA inh confirm 3.2.
`COc1ccc2cc3cc(C(=O)NCCCN4CCOCC4)oc3nc2c1` gave PP1 inh 13.4, bovine MsrA act -7.2, PP5 primary 2.9, MsrA inh 6.6*, EBNA-1 inh -12.2, ZTA counter -5.6 and MsrA inh confirm 4.1.
COc1cc(/C=N/NC(=O)c2ccc(C)nc2)cc([N+](=O)[O-])c1O was read as PP1 inh 1.2, bovine MsrA act -9.1, PP5 primary 1.6, MsrA inh 5.3*, EBNA-1 inh -13.1, ZTA counter -1.5 and MsrA inh confirm 3.9.
Screening O=C(N/N=C/c1cccs1)c1ccc(NC(=O)c2ccccc2Cl)cc1 returned PP1 inh 1.8, bovine MsrA act -4.0, PP5 primary 0.8, MsrA inh 4.8*, EBNA-1 inh -0.3, ZTA counter -1.6 and MsrA inh confirm 4.0.
For CC(=O)Nc1ccc(CNc2nc3cc(-c4ccc(F)cc4)sc3c(=O)n2C)cc1 the results were bovine MsrA act -1.4 and MsrA inh 2.5.
Screening N#Cc1c(-c2ccccc2)[nH]c(=S)[nH]c1=O returned PP1 inh -2.6, bovine MsrA act 5.8, PP5 primary 1.3, MsrA inh 5.0*, EBNA-1 inh 3.5, ZTA counter 2.4 and MsrA inh confirm 3.4.
